VHR inh abs: DUSP3 (human) phosphatase inhibition. P51452. recombinant VHR phosphatase, pNPP absorbance. inhibition, % at 13.3 µM. 290,000 compounds, 0.52% hits; in the data active means inhibition above about 50%
Target sequence (P51452 whole entry, looked up): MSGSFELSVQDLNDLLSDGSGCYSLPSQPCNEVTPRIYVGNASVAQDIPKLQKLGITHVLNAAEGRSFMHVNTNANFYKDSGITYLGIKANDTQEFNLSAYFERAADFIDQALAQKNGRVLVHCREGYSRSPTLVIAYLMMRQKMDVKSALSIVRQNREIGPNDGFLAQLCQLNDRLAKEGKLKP
MazF activator: increases E. coli MazEF RNase cleavage of RNA. FAM/BHQ RNA-DNA oligo cleavage fluorescence, 5 h. activation, % at 20 µM. 350,000 compounds, 0.32% hits. AID 504720; in the data active means activation above about 50%
Anthrax LF prot: blocks Bacillus anthracis lethal factor protease. P15917. multiplex microsphere protease cleavage assay, LF. inhibition, % at 10 µM. 360,000 compounds, 0.12% hits. AID 588501; further: plate controls were buffer without enzyme for full effect and enzyme alone for no effect
BoNT A protease: inhibitors of Botulinum neurotoxin A light chain protease; multiplex microsphere protease substrate cleavage, flow cytometry; inhibition, % at 10 µM; 360,000 compounds, 0.17% hits; further: plate controls were buffer without enzyme for full effect and enzyme alone for no effect
Bead autofluor: counter-screen for toxin protease inhibitors: compound fluorescence; compound autofluorescence counterscreen, microsphere flow cytometry; stronger effect = higher value; AID 624483; 360,000 compounds, 3.1% hits; fluorescence intensity (test concentration not listed); in the data active means fluorescence intensity above about 16000
BoNT F protease: BoNT F light chain protease inhibition; inhibition, % at 10 µM; Multiplex microsphere protease cleavage assay, flow cytometry; AID 588497; 360,000 compounds, 0.22% hits; in the data active means inhibition above about 35%, passing the limit was not always enough; further: plate controls were buffer without enzyme for full effect and enzyme alone for no effect
* = called active by the depositor; ? = inconclusive; . = no result given. In the library only some 4% were active in any assay of this set; here they are far more common. Unless noted, no stated cut-off is given here; in the data, active means inhibition above about 30%; inconclusive means no clear call, values can overlap the other calls; inactive means below that.

SMILES	VHR inh abs	MazF activator	Anthrax LF prot	BoNT A protease	Bead autofluor	BoNT F protease
O=C(NCc1cccnc1)Nc1ccc(Cl)cc1Cl	-2	-2	.	.	.	.
C=CCNC(=O)C1CCC(=O)N1S(=O)(=O)c1ccc(C)cc1 (centres undefined)	-5	8	.	.	.	.
CC(=O)N1CCN(Cc2nc3cc(NC(=O)c4ccc(F)cc4)ccc3n2C)CC1	57*	-12	-5	0	3928	2
OCCCNc1ncnc2sc3c(c12)CCN(Cc1ccccc1)C3	6	-16	-24	35*	7833	?
COc1cc(/C=C/C(=O)N2C(=O)c3cccc(N)c3C2=O)cc(OC)c1OC	55*	-12	1	1	2652	-1
CC1CC(N(C(=O)c2ccc(Cl)cc2)c2ccccc2)c2ccccc2N1C(=O)c1ccco1 (centres undefined)	-11	8	-3	0	2535	-7
